Results taken from PubChem BioAssay.
Calls of active or inactive are those of the source.

Columns and labels:
[1] = biological target: Albumin (Bos taurus) (UniProt P02769); assay: compounds binding labelled BSA control protein – biochemical, small-molecule microarray, Alexa647 label, 635/667 nm fluorescence, artefact control for SMM control protein annotation, profiling panel (AID 1118); conditions: BSA-A647 binding, fluorescence 635 nm, higher = more signal;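 further: score merges 667 nm emission intensity and signal-to-noise per printed compound spot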
[2] = probe aXIP binding to arrayed compounds – biochemical, NeuroSMM set, 635/667 nm fluorescence, primary screen (AID 1119); conditions: small-molecule microarray, higher = more signal, called active from +8 up or from −8 down;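 further: probe is the protein aXip251-270 applied at 1 µg/mL to compound-printed slides; binding of probe to printed compounds measured as 667 nm fluorescence plus signal to noise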
[3] = probe aNOTCH3 binding on compound microarray – biochemical, small-molecule microarray, 635/667 nm fluorescence, primary screen (AID 1120); conditions: higher = more signal;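 further: probe is a biotin-tagged antibody raised against NOTCH3 rather than NOTCH3 protein; score merges spot fluorescence near 667 nm with spot signal to noise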
[4] = probe aNOTCH2 binding on compound microarray – biochemical, small-molecule microarray, 635/667 nm fluorescence, primary screen (AID 1121); conditions: higher = more signal;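 further: score merges feature fluorescence read at 667 nm with its signal to noise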
[5] = biological target: Carbonic anhydrase 2 (Homo sapiens) (UniProt P00918); assay: compounds binding carbonic anhydrase 2 – biochemical, small-molecule microarray, Alexa647-labelled CAII, profiling panel (AID 1122); conditions: CAII-A647 binding fluorescence, higher = more signal
[6] = COS7 lysate on small-molecule microarray, probe aHis, 635 nm (AID 1123); conditions: COS7 cell lysate, fluorescence, higher = more signal;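 further: z-score combines 667nm fluorescence intensity with signal-to-noise per printed compound spot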
[7] = probe aLAP1 signal on lysate-treated microarray – cell lysate, small-molecule microarray, COS7 lysate, primary screen (AID 1124); conditions: probe aLAP1, fluorescence, higher = more signal;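 further: lysate comes from COS7 cells expressing LAP1 and is applied at 0.3 µg/mL; score merges spot fluorescence near 667 nm with signal-to-noise over triplicate slides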
[8] = system: Sam68 (KHDRBS1); assay: compounds binding KHDRBS1 protein – biochemical, small-molecule microarray, 635 nm fluorescence, primary screen (AID 1125); conditions: higher = more signal;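 further: score merges 667 nm channel intensity with signal to noise over triplicate slides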
[9] = system: Chordin-like protein 2 (CHRDL2); assay: compounds binding chordin-like 2 – biochemical, small-molecule microarray, 635 nm fluorescence, primary screen (AID 1126); conditions: fluorescence 635 nm, higher = more signal;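 further: printed compound slides probed with Chrdl2 protein at 4 µg/mL for 1 h at 4 C; score merges 667 nm emission intensity with signal to noise over three replicate slides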
[10] = biological target: Concanavalin-A (Canavalia ensiformis) (UniProt P02866); assay: compounds binding concanavalin A lectin – biochemical, small-molecule microarray, Alexa647 label, 635 nm, artefact control for SMM control protein annotation, primary screen (AID 1127); conditions: ConA-A647 binding fluorescence, higher = more signal;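 further: z combines 667 nm emission intensity with signal-to-noise across three replicate slides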
Chain of Concanavalin-A (Canavalia ensiformis) (P02866 whole entry, looked up): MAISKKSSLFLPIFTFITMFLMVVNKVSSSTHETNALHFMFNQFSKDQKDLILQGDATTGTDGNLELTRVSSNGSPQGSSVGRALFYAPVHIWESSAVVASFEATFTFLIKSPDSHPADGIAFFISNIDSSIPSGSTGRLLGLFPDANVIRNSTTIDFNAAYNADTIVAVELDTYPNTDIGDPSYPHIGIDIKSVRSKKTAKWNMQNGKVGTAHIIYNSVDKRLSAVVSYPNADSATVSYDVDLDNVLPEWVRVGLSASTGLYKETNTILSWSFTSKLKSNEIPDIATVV

Chain of Albumin (Bos taurus) (P02769 whole entry, looked up): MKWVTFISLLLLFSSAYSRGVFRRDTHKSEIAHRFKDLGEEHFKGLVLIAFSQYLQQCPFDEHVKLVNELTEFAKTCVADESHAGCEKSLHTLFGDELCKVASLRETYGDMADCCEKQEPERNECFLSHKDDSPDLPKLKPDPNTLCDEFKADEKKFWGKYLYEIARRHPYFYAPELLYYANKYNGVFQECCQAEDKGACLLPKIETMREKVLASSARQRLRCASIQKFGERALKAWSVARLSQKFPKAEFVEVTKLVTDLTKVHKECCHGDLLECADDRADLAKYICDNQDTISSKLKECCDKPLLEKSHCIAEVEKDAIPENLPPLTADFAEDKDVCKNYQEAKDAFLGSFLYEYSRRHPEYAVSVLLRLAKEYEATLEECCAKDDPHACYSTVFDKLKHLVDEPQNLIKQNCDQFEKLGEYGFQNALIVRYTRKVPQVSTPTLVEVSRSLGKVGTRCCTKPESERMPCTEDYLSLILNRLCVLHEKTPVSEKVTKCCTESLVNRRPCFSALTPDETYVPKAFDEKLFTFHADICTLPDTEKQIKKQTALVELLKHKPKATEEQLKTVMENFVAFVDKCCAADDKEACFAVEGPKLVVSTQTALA

Compound	composite z-score [1]	composite Z-score [2]	composite z-score [3]	composite z-score [4]	composite z-score [5]	composite z-score [6]	composite z-score [7]	composite z-score [8]	composite z-score [9]	composite z-score [10]
CC(C)(C)OC(=O)CC[C@]1(C(=O)NCc2ccccc2)N=C(c2ccc(OCCCO)cc2)O[C@H]1c1ccccc1	0.912	-0.0089 (inactive)	0.61	0.0216	0.735	3.07	0.378	1.3	-0.672	1.11
C/C=C\[C@@H](NCc1ccccc1Br)[C@@H](O)Cc1ccccc1	0.099	0.168 (inactive)	-0.221	-0.13	-0.263	-0.103	-0.0543	-0.636	-1.02	-0.342
CCc1cc2c(nc1CC)CCN(CCC(C)=NOC[C@@H](O)COCc1ccco1)C2	-0.576	-0.206 (inactive)	1.03	0.31	0.193	-0.988	0.377	0.226	1.57	0.212
Cc1ccc(S[C@]2(C(=O)NCC(F)(F)F)CC(=O)N(Cc3ccccc3Cl)[C@@H]2c2ccc(CO)cc2I)cc1	-0.937	0.0162 (inactive)	-0.133	-0.134	0.796	1.56	-0.49	0.0712	-1.04	-0.275
CC(C)[C@@H](OCc1ccccc1)[C@H](C)C=NO[C@H](C)c1cn([C@H](CO)Cc2ccccc2)nn1	0.0792	0.0599 (inactive)	-0.0362	-0.163	0.0227	0.544	0.294	1.01	0.779	0.392
CC(C)(C)N1C(=O)[C@H]2[C@H]3[C@H](O)[C@H](O)CC(=NOCc4ccccc4)[C@@H]3CC[C@H]2C1=O	0.8	0.588 (inactive)	0.111	-0.131	0.675	0.384	0.532	1.17	0.831	0.694
[N-]=[N+]=Nc1ccccc1C[C@@]1(C(N)=O)N=C(c2ccc(OCCCO)cc2)O[C@@H]1c1ccccc1	0.841	0.0117 (inactive)	-0.0014	-0.0633	0.723	1.74	0.567	1.05	-1.26	0.704
COc1ccc(O[C@H]2C=C[C@@H](c3ccccc3)O[C@@H]2COC(=O)CCC(C)=NO[C@H](C)c2cn([C@@H]3COC[C@H]3O)nn2)cc1	0.454	0.362 (inactive)	-0.015	-0.211	-0.106	-0.208	0.263	0.771	0.656	0.427
COC(=O)[C@@]1(Cc2ccc(F)cc2)[C@@H]2C(=CC(=O)[C@H]2CC(=O)C(=O)N(C)C)CN1C(=O)c1ccccc1	0.979	-1.12 (inactive)	0.476	0.308	0.785	3.01	0.663	1.21	0.13	1.16
O=C1[C@H]2[C@H]3[C@H](O)[C@H](O)CC(=NO[C@@H]4O[C@H](CO)[C@@H](O)[C@H](O)[C@H]4O)[C@H]3CC[C@H]2C(=O)N1Cc1ccccc1	-0.258	-0.304 (inactive)	0.0145	-0.127	-0.457	0.904	0.0052	1.32	-0.564	0.0723
COC(=O)CC=C[C@@H](C)[C@H](OC)c1ccccc1Br	-0.335	0.0948 (inactive)	0.0985	-0.0684	-0.0896	-0.453	0.1	-0.0689	0.508	-0.24
CCOC(=O)[C@H](Cc1ccccc1)NC(=O)CCC1CC(OC(=O)NCCc2ccc(F)cc2)CC2(CCCC(COC(=O)NCC(c3ccccc3)c3ccccc3)O2)O1 (stereo not given in full)	0.641	0.066 (inactive)	-0.0893	-0.037	0.16	1.04	0.0435	1.32	0.227	0.992
O=C1[C@H]2[C@H]3[C@H](O)[C@H](O)CC(=NOCc4ccccc4)[C@H]3CC[C@H]2C(=O)N1c1cccc(Oc2ccccc2)c1	0.442	-0.171 (inactive)	0.0793	-0.161	0.144	1.14	0.229	1.05	-0.0086	0.707
COCC1=C2[C@@H](CCc3ccccc3)OB(O)C[C@@H]2n2c(=O)n(-c3ccccc3)c(=O)n2C1	0.352	-0.532 (inactive)	-0.0204	-0.0649	0.0995	-0.0955	0.0421	-0.0265	0.198	-0.0151
CCOC(=O)[C@H](Cc1ccccc1)NC(=O)CCC1CC(OC(=O)NCc2ccc3c(c2)OCO3)CC2(CCCC(COC(=O)NCC(c3ccccc3)c3ccccc3)O2)O1 (stereo not given in full)	0.48	-0.718 (inactive)	0.17	-0.11	0.28	0.86	0.0713	1.32	0.226	0.329
CCOC(=O)C[C@H]1[C@H](OC(=O)c2cc3ccccc3oc2=O)[C@@H](NC(=O)c2ccc3ccccc3n2)c2cc(OCCCO)ccc2N1C(=O)c1ccccc1	0.328	0.946 (inactive)	0.154	-0.0424	0.639	0.476	0.668	0.604	0.789	0.728
CCOC(=O)CCN1C(=O)[C@H]2[C@H]3[C@H](O)C=CC(=O)[C@@H]3CC[C@H]2C1=O	-0.186	0.422 (inactive)	-0.0449	-0.0686	-0.078	0.107	-0.225	0.323	0.34	0.412
CC(C)NC(=O)[C@@]1(C)c2ccccc2C(=O)N(Cc2cc(F)cc(C(F)(F)F)c2)[C@H]1c1ccc(CO)cc1	0.293	0.74 (inactive)	0.191	-0.102	0.645	1.03	0.433	1.23	0.153	0.674
CCOC(=O)CCN1C(=O)[C@H]2[C@H]3[C@H](O)[C@H](O)CC(=NOCc4ccccc4)[C@@H]3CC[C@H]2C1=O	0.762	0.415 (inactive)	-0.0996	-0.199	0.381	0.317	0.784	0.37	0.116	0.246
CO[C@H]1COC(=O)[C@H](C)NC(=O)[C@@H](C)COC(=O)CC=C[C@@H]1C	-0.331	0.0462 (inactive)	-0.0391	-0.192	-0.336	-0.851	-0.0193	0.41	0.858	0.303
COC(=O)CC=C[C@@H](C)[C@@H](C=NO[C@H](C)c1cn([C@@H]2COC[C@H]2O)nn1)OC	0.162	-0.311 (inactive)	-0.0377	-0.122	-0.111	0.214	-0.115	0.747	0.666	0.266
C=C(/C(=C/C[C@H](OC(C)=O)c1ccc(OCCO)cc1)c1cnc2ccccc2c1)C(C)C	-0.154	-0.229 (inactive)	0.0418	-0.146	0.885	0.575	-0.315	1.3	1.2	1.09
CC[C@@H](c1ccccc1)n1c(=O)n2n(c1=O)[C@H]1[C@H](O)[C@@H]3O[C@@H]3C(=NOCC(C)C)[C@H]1CC2	-0.231	-0.0127 (inactive)	-0.0189	-0.0986	0.308	0.0644	0.422	0.362	-0.086	0.0275
C[C@@H]1CCC2C(=O)N(Cc3ccccc3)C[C@@H](O)CN2[C@H]1c1ccc(Br)cc1 (stereo not given in full)	0.33	0.0923 (inactive)	-0.0362	-0.176	0.375	0.669	-0.0066	0.621	0.374	0.646
CO[C@H]1O[C@H](CO)[C@@H](OC(=O)Nc2ccc3c(c2)OCO3)[C@H](OC(=O)Nc2ccccc2-c2ccccc2)[C@@H]1OC(=O)Nc1ccccc1-c1ccccc1	0.929	0.558 (inactive)	0.276	0.186	0.543	2.08	0.429	1.28	-0.116	1.17
CCN1C(=O)[C@H]2[C@H]3[C@H](O)[C@H](O)CC(=NOC[C@@H](C)[C@H](OCc4ccccc4)C(C)C)[C@@H]3CC[C@H]2C1=O	0.665	0.0576 (inactive)	-0.152	-0.131	-0.0205	0.276	-0.504	0.614	-0.13	-0.223
c1ccc(C2NCCc3c2[nH]c2ccccc32)cc1 (stereo not given)	0.0809	-0.0389 (inactive)	0.0876	-0.053	0.743	-0.0295	-0.0502	-0.409	0.195	-0.082
CCCCc1nc2c(c3c1C[C@H](C)OC3)CN(CCC(C)C)CC2	0.627	-0.214 (inactive)	-0.0343	-0.16	0.221	1.68	0.44	1.31	0.388	0.934
